Measurements as given in PubChem BioAssay AID1159580 (chemical genetic matrix, 2015).
Among all 5,500 compounds or so, about 2,000 (36%) were called active. Another 18% or so got no clear call; they are omitted. Cut-off read from the data, not from the text of the source: active = normalized growth mostly below about 0.91 (no sharp cut-off); inconclusive = no clear call, values can overlap the other calls; inactive = mostly above about 0.92. The list shows a part of the results.

Assay: chemical genetic growth profiling, strain panel (AID 1159580);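 note: tested at 20 µM; growth read once vehicle control cultures reached saturation at 30 °C; 1 = growth at the plate median or of vehicle wells; lower values mean less growth of the strain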
Details: growth OD
[1] = S. cerevisiae deletion strains, locus YDL101C, strain DUN1, stronger effect = lower value
[2] = S. cerevisiae deletion strains, locus YGR078C, strain PAC10, stronger effect = lower value
[3] = S. cerevisiae deletion strains, locus YHR030C, strain SLT2, stronger effect = lower value
[4] = S. cerevisiae deletion strains, locus YJR075W, strain HOC1, stronger effect = lower value
[5] = S. cerevisiae deletion strains, locus YNL153C, strain GIM3, stronger effect = lower value
[6] = S. cerevisiae deletion strains, locus YNL322C, strain KRE1, stronger effect = lower value
[7] = S. cerevisiae deletion strains, locus YPL055C, strain LGE1, stronger effect = lower value
[8] = S. cerevisiae deletion strains, locus YAR019C, strain CDC15, stronger effect = lower value
[9] = S. cerevisiae deletion strains, locus YBL105C, strain PKC1, stronger effect = lower value
[10] = S. cerevisiae deletion strains, locus YBR135W, strain CKS1, stronger effect = lower value
[11] = S. cerevisiae deletion strains, locus YBR136W, strain MEC1, stronger effect = lower value
[12] = S. cerevisiae deletion strains, locus YBR160W, strain CDC28, stronger effect = lower value
[13] = S. cerevisiae deletion strains, locus YDL017W, strain CDC7, stronger effect = lower value
[14] = S. cerevisiae deletion strains, locus YDL028C, strain MPS1, stronger effect = lower value
[15] = S. cerevisiae deletion strains, locus YDL108W, strain KIN28, stronger effect = lower value
[16] = S. cerevisiae deletion strains, locus YDL132W, strain cdc53, stronger effect = lower value
[17] = S. cerevisiae deletion strains, locus YDL214C, strain PRR2, stronger effect = lower value
[18] = S. cerevisiae deletion strains, locus YDR052C, strain DBF4, stronger effect = lower value
[19] = S. cerevisiae deletion strains, locus YDR054C, strain cdc34, stronger effect = lower value
[20] = S. cerevisiae deletion strains, locus YDR226W, strain ADK1, stronger effect = lower value
[21] = S. cerevisiae deletion strains, locus YDR477W, strain SNF1, stronger effect = lower value
[22] = S. cerevisiae deletion strains, locus YER123W, strain YCK3, stronger effect = lower value
[23] = S. cerevisiae deletion strains, locus YER133W, strain GLC7, stronger effect = lower value
[24] = S. cerevisiae deletion strains, locus YFL009W, strain cdc4, stronger effect = lower value
[25] = S. cerevisiae deletion strains, locus YFL029C, strain CAK1, stronger effect = lower value
[26] = S. cerevisiae deletion strains, locus YFR003C, strain YPI1, stronger effect = lower value
[27] = S. cerevisiae deletion strains, locus YFR019W, strain FAB1, stronger effect = lower value
[28] = S. cerevisiae deletion strains, locus YFR028C, strain CDC14, stronger effect = lower value
[29] = S. cerevisiae deletion strains, locus YGR040W, strain KSS1, stronger effect = lower value
[30] = S. cerevisiae deletion strains, locus YGR052W, strain FMP48, stronger effect = lower value
[31] = S. cerevisiae deletion strains, locus YGR092W, strain DBF2, stronger effect = lower value
[32] = S. cerevisiae deletion strains, locus YHR079C, strain IRE1, stronger effect = lower value
[33] = S. cerevisiae deletion strains, locus YHR082C, strain KSP1, stronger effect = lower value
[34] = S. cerevisiae deletion strains, locus YHR205W, strain SCH9, stronger effect = lower value
[35] = S. cerevisiae deletion strains, locus YIL147C, strain SLN1, stronger effect = lower value
[36] = S. cerevisiae deletion strains, locus YJL095W, strain BCK1, stronger effect = lower value
[37] = S. cerevisiae deletion strains, locus YJL128C, strain PBS2, stronger effect = lower value
[38] = S. cerevisiae deletion strains, locus YJL157C, strain FAR1, stronger effect = lower value
[39] = S. cerevisiae deletion strains, locus YJR016C, strain ILV3, stronger effect = lower value
[40] = S. cerevisiae deletion strains, locus YJR066W, strain TOR1 (second series), stronger effect = lower value
[41] = S. cerevisiae deletion strains, locus YJR066W, strain TOR1, stronger effect = lower value
[42] = S. cerevisiae deletion strains, locus YKL048C, strain ELM1, stronger effect = lower value
[43] = S. cerevisiae deletion strains, locus YKL067W, strain YNK1, stronger effect = lower value
[44] = S. cerevisiae deletion strains, locus YKL101W, strain HSL1, stronger effect = lower value
[45] = S. cerevisiae deletion strains, locus YKL193C, strain SDS22, stronger effect = lower value
[46] = S. cerevisiae deletion strains, locus YKL203C, strain TOR2, stronger effect = lower value
[47] = S. cerevisiae deletion strains, locus YLR113W, strain HOG1, stronger effect = lower value
[48] = S. cerevisiae deletion strains, locus YLR133W, strain CKI1, stronger effect = lower value
[49] = S. cerevisiae deletion strains, locus YLR403W, strain SFP1, stronger effect = lower value
[50] = S. cerevisiae deletion strains, locus YML070W, strain DAK1, stronger effect = lower value
[51] = S. cerevisiae deletion strains, locus YMR001C, strain CDC5, stronger effect = lower value
[52] = S. cerevisiae deletion strains, locus YMR205C, strain PFK2 (second series), stronger effect = lower value
[53] = S. cerevisiae deletion strains, locus YMR277W, strain FCP1, stronger effect = lower value
[54] = S. cerevisiae deletion strains, locus YNL006W, strain LST8, stronger effect = lower value
[55] = S. cerevisiae deletion strains, locus YNL020C, strain ARK1, stronger effect = lower value
[56] = S. cerevisiae deletion strains, locus YNL161W, strain CBK1, stronger effect = lower value
[57] = S. cerevisiae deletion strains, locus YNL183C, strain NPR1, stronger effect = lower value
[58] = S. cerevisiae deletion strains, locus YNL207W, strain RIO2, stronger effect = lower value
[59] = S. cerevisiae deletion strains, locus YNL222W, strain SSU72, stronger effect = lower value
[60] = S. cerevisiae deletion strains, locus YNL307C, strain MCK1 (second series), stronger effect = lower value
[61] = S. cerevisiae deletion strains, locus YOL078W, strain AVO1, stronger effect = lower value
[62] = S. cerevisiae deletion strains, locus YOL136C, strain PFK27, stronger effect = lower value
[63] = S. cerevisiae deletion strains, locus YOR061W, strain CKA2, stronger effect = lower value
[64] = S. cerevisiae deletion strains, locus YOR119C, strain RIO1, stronger effect = lower value
[65] = S. cerevisiae deletion strains, locus YOR231W, strain MKK1, stronger effect = lower value
[66] = S. cerevisiae deletion strains, locus YOR329C, strain SCD5, stronger effect = lower value
[67] = S. cerevisiae deletion strains, locus YPL031C, strain PHO85, stronger effect = lower value
[68] = S. cerevisiae deletion strains, locus YPL153C, strain RAD53, stronger effect = lower value
[69] = S. cerevisiae deletion strains, locus YPL204W, strain HRR25, stronger effect = lower value
[70] = S. cerevisiae deletion strains, locus YPL209C, strain IPL1, stronger effect = lower value
[71] = S. cerevisiae deletion strains, locus YPL256C, strain CLN2, stronger effect = lower value
[72] = S. cerevisiae deletion strains, locus YPR025C, strain CCL1, stronger effect = lower value
[73] = S. cerevisiae deletion strains, locus YPR106W, strain ISR1, stronger effect = lower value
[74] = S. cerevisiae deletion strains, locus YPR111W, strain DBF20, stronger effect = lower value
[75] = S. cerevisiae deletion strains, strain NNK1, stronger effect = lower value
[76] = S. cerevisiae deletion strains, strain TSCII, stronger effect = lower value

Measured: normalized growth

O=C(COC(=O)c1ccccc1C(=O)c1ccccc1)c1ccccc1
inactive: S. cerevisiae deletion strains, locus YAL013W, strain DEP1, stronger effect = lower value 0.984 | S. cerevisiae deletion strains, locus YBR229C, strain ROT2, stronger effect = lower value 0.988 | [1] 0.97 | S. cerevisiae deletion strains, locus YDR150W, strain NUM1, stronger effect = lower value 0.969 | S. cerevisiae deletion strains, locus YEL061C, strain CIN8, stronger effect = lower value 0.989 | [2] 0.98 | S. cerevisiae deletion strains, locus YGR229C, strain SMI1, stronger effect = lower value 0.993 | [3] 0.861 | S. cerevisiae deletion strains, locus YHR087W, strain rtc3, stronger effect = lower value 0.98 | S. cerevisiae deletion strains, locus YJR043C, strain POL32, stronger effect = lower value 0.979 | [4] 0.957 | S. cerevisiae deletion strains, locus YKL190W, strain CNB1, stronger effect = lower value 0.998 | S. cerevisiae deletion strains, locus YLR039C, strain RIC1, stronger effect = lower value 0.912 | S. cerevisiae deletion strains, locus YLR058C, strain SHM2 (second series), stronger effect = lower value 0.984 | S. cerevisiae deletion strains, locus YLR085C, strain ARP6, stronger effect = lower value 0.936 | S. cerevisiae deletion strains, locus YLR262C, strain YPT6, stronger effect = lower value 0.933 | S. cerevisiae deletion strains, locus YML094W, strain GIM5, stronger effect = lower value 0.99 | S. cerevisiae deletion strains, locus YMR219W, strain ESC1, stronger effect = lower value 0.978 | S. cerevisiae deletion strains, locus YMR263W, strain SAP30, stronger effect = lower value 0.902 | [5] 0.99 | S. cerevisiae deletion strains, locus YNL298W, strain CLA4 (second series), stronger effect = lower value 0.971 | [6] 0.989 | S. cerevisiae deletion strains, locus YNR030W, strain Alg12, stronger effect = lower value 0.975 | [7] 0.979 | S. cerevisiae deletion strains, locus YPL241C, strain CIN2, stronger effect = lower value 0.95 | S. cerevisiae deletion strains, locus YPR135W, strain CTF4, stronger effect = lower value 0.868 | S. cerevisiae strains, strain wild type, stronger effect = lower value 1

CC(=O)c1ccccc1C(=O)c1ccc(C(C)(C)C)cc1
active: [47] 0.761 | [71] 0.85
inactive: [8] 0.961 | [9] 0.961 | [10] 0.957 | [11] 0.96 | [12] 0.959 | [13] 0.956 | [14] 0.961 | [1] 0.95 | [15] 0.964 | [16] 0.958 | [17] 0.969 | [18] 0.964 | [19] 0.957 | [20] 0.96 | [21] 0.969 | [22] 0.982 | [23] 0.953 | [24] 0.953 | [25] 0.953 | [26] 0.961 | [27] 0.981 | [28] 0.965 | [29] 0.967 | [30] 0.992 | [31] 0.954 | [3] 0.855 | [32] 0.918 | [33] 1.07 | [34] 1 | [35] 0.961 | [36] 0.999 | [37] 0.918 | [38] 0.984 | [39] 0.969 | [40] 0.989 | [41] 1.04 | [42] 0.939 | [43] 0.967 | [44] 0.976 | [45] 0.961 | [46] 0.989 | [48] 0.986 | [49] 0.985 | [50] 0.953 | [51] 0.959 | [52] 0.981 | [53] 0.963 | [54] 0.954 | [55] 0.99 | [56] 0.959 | [57] 1 | [58] 0.958 | [59] 0.966 | [60] 0.975 | [61] 0.967 | [62] 0.98 | [63] 0.975 | [64] 1.02 | [65] 0.949 | [66] 0.961 | [67] 0.961 | [68] 0.953 | [69] 0.96 | [70] 0.959 | [72] 0.96 | [73] 0.969 | [74] 0.946 | [75] 0.96 | [76] 0.955

C/C(=N/NC(=O)c1ccc(C(C)(C)C)cc1)c1ccccc1O
active: [47] 0.779 | [71] 0.808
inactive: [8] 0.985 | [9] 0.979 | [10] 0.969 | [11] 0.979 | [12] 0.98 | [13] 0.979 | [14] 0.974 | [1] 0.963 | [15] 0.972 | [16] 0.98 | [17] 0.976 | [18] 0.979 | [19] 0.978 | [20] 0.971 | [21] 0.985 | [22] 0.97 | [23] 0.979 | [24] 0.977 | [25] 0.974 | [26] 0.979 | [27] 1.01 | [28] 0.981 | [29] 0.994 | [30] 1 | [31] 0.934 | [3] 0.876 | [32] 0.952 | [33] 1.07 | [34] 0.995 | [35] 0.976 | [36] 0.972 | [37] 0.939 | [38] 0.981 | [39] 0.987 | [40] 0.969 | [41] 1.05 | [42] 0.985 | [43] 0.966 | [44] 0.987 | [45] 0.988 | [46] 1.01 | [48] 0.988 | [49] 1 | [50] 0.964 | [51] 0.978 | [52] 0.981 | [53] 0.98 | [54] 0.976 | [55] 1.01 | [56] 0.983 | [57] 1.01 | [58] 0.969 | [59] 0.976 | [60] 1.01 | [61] 0.986 | [62] 0.977 | [63] 0.995 | [64] 1.05 | [65] 0.952 | [66] 0.975 | [67] 0.979 | [68] 0.981 | [69] 0.967 | [70] 0.977 | [72] 0.971 | [73] 0.986 | [74] 0.972 | [75] 0.966 | [76] 0.981

CN(C)C(=O)N=NC(=O)N(C)C
inactive: S. cerevisiae deletion strains, locus YAL040C, strain CLN3, stronger effect = lower value 0.985 | S. cerevisiae deletion strains, locus YCL061C, strain MRC1 (second series), stronger effect = lower value 0.994 | S. cerevisiae deletion strains, locus YDR363W, strain ESC2, stronger effect = lower value 1.04 | S. cerevisiae deletion strains, locus YER002W, strain NOP16, stronger effect = lower value 1.03 | [2] 0.99 | [4] 1.02 | S. cerevisiae deletion strains, locus YNL128W, strain TEP1, stronger effect = lower value 0.983 | [5] 0.968 | S. cerevisiae deletion strains, locus YNL175C, strain NOP13, stronger effect = lower value 0.996 | S. cerevisiae deletion strains, locus YNL197C, strain WHI3, stronger effect = lower value 0.984 | S. cerevisiae deletion strains, locus YNL224C, strain SQS1, stronger effect = lower value 1.01 | [6] 1.02 | S. cerevisiae deletion strains, locus YOR083W, strain WHI5 (second series), stronger effect = lower value 0.968 | [7] 1.06
